Laboratory results taken from the supplement of paper PMC8728848.
The sample as a whole holds a higher share of the strongest signals than the screen did.

Legend:
Test in all cases: glycan array binding signal (z-score within array); higher = stronger binding
Conditions in all cases: glycan notation: IUPAC condensed, linker removed
[1] = target: Fuc(a1-2)Gal(b1-3)GalNAc(a1-3)[Fuc(a1-2)]Gal(b1-4)Glc
How it was run: (§1)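 Glycan array binding is given as a within-array Z-score, which can be read as non-binding when negative. The arrays, 3228 of them, came from the Consortium for Functional Glycomics database and were retained only where the protein sequence was available. Z-scores were averaged across arrays of the same protein sequence at different concentrations or buffers and across linkers.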

[2] = target: Fuc(a1-2)Gal(b1-3)GlcNAc(b1-3)Gal(b1-4)Glc
How it was run: as §1

[3] = target: Fuc(a1-2)Gal(b1-3)[Fuc(a1-4)]GlcNAc(b1-3)[Fuc(a1-3)[Gal(b1-4)]GlcNAc(b1-6)]Gal(b1-4)Glc
How it was run: as §1

[4] = target: Fuc(a1-2)Gal(b1-4)GlcNAc(b1-2)Man
How it was run: as §1

[5] = target: Fuc(a1-2)Gal(b1-4)GlcNAc(b1-2)Man(a1-3)[Fuc(a1-2)Gal(b1-4)GlcNAc(b1-2)Man(a1-6)]Man(b1-4)GlcNAc(b1-4)[Fuc(a1-6)]GlcNAc
How it was run: as §1

[6] = target: Fuc(a1-2)Gal(b1-4)GlcNAc(b1-3)[Fuc(a1-2)Gal(b1-4)GlcNAc(b1-6)]GalNAc
How it was run: as §1

[7] = target: Fuc(a1-2)Gal(b1-4)[Fuc(a1-3)]GlcNAc(b1-3)Gal(b1-4)[Fuc(a1-3)]GlcNAc
How it was run: as §1

[8] = target: Fuc(a1-2)Gal6S(b1-3)GlcNAc6S
How it was run: as §1

[9] = target: Fuc(a1-2)[GalNAc(a1-3)]Gal(b1-3)GlcNAc(b1-2)Man(a1-3)[Fuc(a1-2)[GalNAc(a1-3)]Gal(b1-3)GlcNAc(b1-2)Man(a1-6)]Man(b1-4)GlcNAc(b1-4)[Fuc(a1-6)]GlcNAc
How it was run: as §1

[10] = target: Fuc(a1-2)[GalNAc(a1-3)]Gal(b1-3)GlcNAc(b1-3)GalNAc
How it was run: as §1

[11] = target: Fuc(a1-2)[GalNAc(a1-3)]Gal(b1-4)GlcNAc(b1-2)Man(a1-3)[Fuc(a1-2)[GalNAc(a1-3)]Gal(b1-4)GlcNAc(b1-2)Man(a1-6)]Man(b1-4)GlcNAc(b1-4)[Fuc(a1-6)]GlcNAc
How it was run: as §1

[12] = target: Fuc(a1-3)[Gal(b1-4)]GlcNAc(b1-2)Man(a1-3)[Fuc(a1-3)[Gal(b1-4)]GlcNAc(b1-2)Man(a1-6)]Man(b1-4)GlcNAc(b1-4)[Fuc(a1-6)]GlcNAc
How it was run: as §1

[13] = target: Fuc(a1-3)[GalNAc3S(b1-4)]GlcNAc
How it was run: as §1

[14] = target: Gal(a1-3)Gal(b1-3)[Fuc(a1-4)]GlcNAc(b1-2)Man(a1-3)[Gal(a1-3)Gal(b1-3)[Fuc(a1-4)]GlcNAc(b1-2)Man(a1-6)]Man(b1-4)GlcNAc(b1-4)GlcNAc
How it was run: as §1

Gal(a1-3)Gal(b1-4)Glc = target: Gal(a1-3)Gal(b1-4)Glc
How it was run: as §1

[15] = target: Gal(a1-3)Gal(b1-4)[Fuc(a1-3)]GlcNAc
How it was run: as §1

Gal(a1-4)Gal(b1-4)GlcNAc = target: Gal(a1-4)Gal(b1-4)GlcNAc
How it was run: as §1

Gal(b1-2)Gal = target: Gal(b1-2)Gal
How it was run: as §1

[16] = target: Gal(b1-3)GalNAc(a1-3)[Fuc(a1-2)]Gal(b1-4)GlcNAc
How it was run: as §1

[17] = target: Gal(b1-3)GlcNAc(a1-3)Gal(b1-4)GlcNAc
How it was run: as §1

[18] = target: Gal(b1-3)GlcNAc(b1-3)Gal(b1-3)GlcNAc
How it was run: as §1

[19] = target: Gal(b1-3)[Fuc(a1-4)]GlcNAc(b1-2)Man(a1-3)[Gal(b1-3)[Fuc(a1-4)]GlcNAc(b1-2)Man(a1-6)]Man(b1-4)GlcNAc(b1-4)[Fuc(a1-6)]GlcNAc
How it was run: as §1

Gal(b1-4)GlcNAc(b1-2)Man = target: Gal(b1-4)GlcNAc(b1-2)Man
How it was run: as §1

Gal3S6S(b1-4)GlcNAc = target: Gal3S6S(b1-4)GlcNAc
How it was run: as §1

Gal6S(b1-4)Glc = target: Gal6S(b1-4)Glc
How it was run: as §1

[20] = target: GlcNAc(a1-4)Gal(b1-4)GlcNAc(b1-3)Gal(b1-4)[Fuc(a1-3)]GlcNAc(b1-3)Gal(b1-4)[Fuc(a1-3)]GlcNAc
How it was run: as §1

[21] = target: GlcNAc(b1-2)Man(a1-3)[GlcNAc(b1-4)][GlcNAc(b1-2)Man(a1-6)]Man(b1-4)GlcNAc(b1-4)GlcNAc
How it was run: as §1

GlcNAc(b1-3)Gal = target: GlcNAc(b1-3)Gal
How it was run: as §1

[22] = target: Kdn(a2-3)Gal(b1-4)[Fuc(a1-3)]GlcNAc
How it was run: as §1

[23] = target: Man(a1-2)Man(a1-2)Man(a1-3)Man
How it was run: as §1

B1: StcE (Escherichia coli), O82882.2 (protein)
chain: ADNNSAIYFNTSQPINDLQGSLAAEVKFAQSQILPAHPKEGDSQPHLTSLRKSLLLVRPVKADDKTPVQVEARDDNNKILGTLTLYPPSSLPDTIYHLDGVPEGGIDFTPHNGTKKIINTVAEVNKLSDASGSSIHSHLTNNALVEIHTANGRWVRDIYLPQGPDLEGKMVRFVSSAGYSSTVFYGDRKVTLSVGNTLLFKYVNGQWFRSGELENNRITYAQHIWSAELPAHWIVPGLNLVIKQGNLSGRLNDIKIGAPGELLLHTIDIGMLTTPRDRFDFAKDKEAHREYFQTIPVSRMIVNNYAPLHLKEVMLPTGELLTDMDPGNGGWHSGTMRQRIGKELVSHGIDNANYGLNSTAGLGENSHPYVVAQLAAHNSRGNYANGIQVHGGSGGGGIVTLDSTLGNEFSHEVGHNYGLGHYVDGFKGSVHRSAENNNSTWGWDGDKKRFIPNFYPSQTNEKSCLNNQCQEPFDGHKFGFDAMAGGSPFSAANRFTMYTPNSSAIIQRFFENKAVFDSRSSTGFSKWNADTQEMEPYEHTIDRAEQITASVNELSESKMAELMAEYAVVKVHMWNGNWTRNIYIPTASADNRGSILTINHEAGYNSYLFINGDEKVVSQGYKKSFVSDGQFWKERDVVDTREARKPEQFGVPVTTLVGYYDPEGTLSSYIYPAMYGAYGFTYSDDSQNLSDNDCQLQVDTKEGQLRFRLANHRANNTVMNKFHINVPTESQPTQATLVCNNKILDTKSLTPAPEGLTYTVNGQALPAKENEGCIVSVNSGKRYCLPVGQRSGYSLPDWIVGQEVYVDSGAKAKVLLSDWDNLSYNRIGEFVGNVNPADMKKVKAWNGQYLDFSKPRSMRVVYK
glycan array binding signal (z-score) [1]: -0.142
glycan array binding signal (z-score) [2]: -0.144
glycan array binding signal (z-score) [3]: -0.147
glycan array binding signal (z-score) [4]: -0.132
glycan array binding signal (z-score) [5]: 1.14
glycan array binding signal (z-score) [6]: 2.85
glycan array binding signal (z-score) [7]: -0.122
glycan array binding signal (z-score) [8]: 5.23
glycan array binding signal (z-score) [9]: 0.015
glycan array binding signal (z-score) [10]: -0.096
glycan array binding signal (z-score) [11]: -0.164
glycan array binding signal (z-score) [12]: -0.117
glycan array binding signal (z-score) [13]: -0.164
glycan array binding signal (z-score) [14]: 4.13
glycan array binding signal (z-score) (Gal(a1-3)Gal(b1-4)Glc): -0.25
glycan array binding signal (z-score) [15]: 0.116
glycan array binding signal (z-score) (Gal(a1-4)Gal(b1-4)GlcNAc): -0.215
glycan array binding signal (z-score) (Gal(b1-2)Gal): 0.601
glycan array binding signal (z-score) [16]: -0.17
glycan array binding signal (z-score) [17]: -0.109
glycan array binding signal (z-score) [18]: -0.142
glycan array binding signal (z-score) [19]: 4.66
glycan array binding signal (z-score) (Gal(b1-4)GlcNAc(b1-2)Man): -0.167
glycan array binding signal (z-score) (Gal3S6S(b1-4)GlcNAc): -0.175
glycan array binding signal (z-score) (Gal6S(b1-4)Glc): 0.013
glycan array binding signal (z-score) [20]: 3.96
glycan array binding signal (z-score) [21]: -0.167
glycan array binding signal (z-score) (GlcNAc(b1-3)Gal): 0.13
glycan array binding signal (z-score) [22]: -0.152
glycan array binding signal (z-score) [23]: -0.442
